# Sampled rows, rich in hits. Any-hit rate of the full collection: about 19%.
# Pf growth 96h = inhibits malaria parasite growth, 96 h; P. falciparum luciferase reporter growth, 96 h; Potency, µM (top dose mostly 28.7 µM), inactives show top-dose activity change, negative = inhibition, actives largely listed as inhibitors; 6.9% of 320,000 active; note: potency is the fitted concentration of half-maximal effect; % is set by controls: 0 for no effect and ±100 for the full control effect
#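 Two parasite generations (96 h, 37 C, 5% CO2) of compound exposure in infected erythrocytes (0.05% parasitemia, 2% hematocrit). Luciferase-reporter P. falciparum; decreased luminescence indicates inhibited growth, aimed at apicoplast-acting delayed death.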
# Pf growth 48h = P. falciparum growth inhibition at 48 hours (one generation). P. falciparum luciferase growth in erythrocytes, 48 h. Potency, µM (doses to about 28.7 µM), without a hit: at the highest dose activity change, negative = inhibition, actives largely listed as inhibitors. 5.9% of 310,000 active. AID 504832; note: potency is the fitted concentration of half-maximal effect; % is set by controls: 0 for no effect and ±100 for the full control effect
#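 Erythrocytes infected with P. falciparum carrying an integrated firefly luciferase reporter (2% hematocrit, 0.1% parasitemia final) were exposed to compounds in RPMI 1640 with 0.5% Albumax at 37 C, 5% CO2. Growth inhibition was scored as reduced luminescence.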
# Shiga toxin inh = inhibitors of Shiga toxin in Vero cells; 9.2% of 290,000 active; inhibition, % at 38.7 µM; Vero cells, Shiga toxin protein synthesis inhibition reporter; in the data active = inhibition mostly above about 28%, no sharp cut-off; inactive = mostly below about 43%; note: 0% is about no effect
# AMA1 RON2 block = AMA1-RON2 (P. falciparum) interaction inhibition; AlphaScreen AMA1-biotinylated RON2 peptide binding; Potency, µM (series often up to 58.2 µM), for the others: at the highest dose activity change, negative = inhibition, hits mostly inhibitors; 0.2% of 360,000 active;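 note: potency is the fitted concentration of half-maximal effect; 0% = vehicle wells and -100% = peptide control; nearly all actives have a fitted effect of over 45% in size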
#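 AMA1 (3D7) with his tag at 25 nM final met compounds first, then biotinylated RON2 peptide at 25 nM; detection used donor plus acceptor beads, 10 µg/mL apiece, read by AlphaScreen after 30 min at room temperature.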
# CHX counter = affects cycloheximide protein synthesis inhibition readout, counter-screen. cell reporter, cycloheximide protein synthesis inhibition counterscreen. max response, %. 12% of 300,000 active. AID 2314; in the data active = max response mostly above about 13%, no sharp cut-off; inactive = mostly below about 14%; note: read at 38.3 µM for the half of the compounds with a filed dose; 0% is about no effect
# SARS PLpro yeast = SARS-CoV PLP inhibition in yeast | Potency, µM (titrated, usually from 32.9 µM), without a hit: top-dose activity, positive = growth rescue, actives largely listed as activators | S. cerevisiae expressing SARS-CoV PLpro, growth rescue | 0.19% of 330,000 active; calls by dose curve; note: potency is the fitted concentration of half-maximal effect; 0% is about no effect; nearly all actives have a fitted effect of over 55% in size
# * = called active by the depositor; ? = inconclusive; . = no result given; ! = not active in a repeat; [ ] = dose if it differs, or a comment. Unless noted, calls come from the whole dose curve; as a rule, active = well fitted curve in the direction sought with a large enough effect; inconclusive = small, poorly fitted or top-dose-only effect, or another doubt; inactive = no such curve, though single readings can be large; an effect the other way counts as inactive or inconclusive.
SMILES,Pf growth 96h,Pf growth 48h,Shiga toxin inh,AMA1 RON2 block,CHX counter,SARS PLpro yeast
Nc1oc2ccccc2c(=O)c1-c1ccc2c(c1)OCO2,3.6%,-20.4%[0.00184 µM],72.0*,2.3%,41.0*,10.2%
COc1ccc(-c2cc(C(=O)Nc3c(F)cc(F)cc3Br)no2)cc1,8.28µM*,30.4%,67.3*,8.0%,15.6*,-1.4%
Cn1nnc2cc(C(=O)N3CCC(c4ccccc4)C3)ccc21 (stereo unspecified),-5.5%,19.3%,27.3*,-17.8%,10.1*,-3.4%
COc1ccc(NC(=O)CCN2CCCCC2)cc1,13.1µM*,1.6%,-4.9,-4.3%,-2.1,2.9%
CCOc1cc(/C=N/Nc2cccc(C(=O)O)c2)ccc1OC(=O)c1ccccc1,48.5%,129.2%,185.7*,?,61.5*,-0.2%
CCN(CC)CCNC(=O)c1ccc(NC(=O)c2ccc3c(c2)CCC3)cc1,3.7µM*,5.22µM*,32.5,3.6%,12.9,3.2%
Cn1ccnc1SCc1cc(=O)[nH]c2ccccc12,-7.5%,20.1%,18.7,-1.9%,17.1*,2.1%
CN1CCN(NC(=O)c2ccc(Br)c(S(=O)(=O)N3CCOCC3)c2)CC1,?,?,1.8,-0.7%,-3.7,2.4%
Cc1cc(C(=O)OCC(=O)c2ccc(Br)s2)c(C)o1,33.0%,23.8%,36.3,.,32.6*,-8.1%
CCNC(=O)C1(C)CCN(C(=O)c2ccc(-c3ccccc3)cc2)C1 (stereo unspecified),.,.,.,-4.2%,.,.
CCS(=O)(=O)c1nnnn1-c1ccccc1S(C)(=O)=O,.,9.28µM*,17.2,10.1%,20.0,0.8%
CCN(CC)CC(=O)Nc1c(C)cccc1C,-18.8%,?,12.9,5.3%,-1.8,5.9%
COC(=O)CCCn1cc(CN2CC(N3CCCC3)CS2(=O)=O)nn1 (stereo unspecified),.,.,.,7.1%,.,.
CCC(NC(=O)c1cc(COc2ccc(OC)cc2Cl)on1)c1ccncc1 (stereo unspecified),?,10.8%,63.3,-3.7%,64.3*,-7.0%
O=c1[nH]c(-c2ccccc2)nc2sc(-c3ccccc3)cc12,314.0%,180.0%,16.9,3.1%,22.5,0.1%
[O-]c1ccccc1-[n+]1c(-c2ccccc2)cc(-c2ccccc2)cc1-c1ccccc1,0.329µM*,1.31µM*,.,-1.8%,.,-25.8%
Cc1cccc(NC(=O)CCN2CCCCC2)c1,286.6%,8.8%,-5.5,-2.9%,-4.2,5.9%
O=C(Oc1ccccc1)c1ccc2nsnc2c1,-2.8%,77.3%,75.1*,-3.6%,52.7*,29.0%
CC(C)C(NC(=O)OCc1ccccc1)C(=O)OCC(=O)N1CCCCC1 (stereo unspecified),-16.5%,117.4%,69.3*,9.3%,44.2*,-6.9%
CCOC(=O)N1CCN(C(=O)/C=C/c2ccc(OC)c(OC)c2)CC1,?,-8.3%,-9.9,0.0%,1.0,23.2%
Cc1ccc(Cc2c(-c3ccc(F)cc3)nc3ccc(Br)cn23)cc1,.,.,.,-6.9%,.,.
Cc1cc(C(=O)OCC(=O)c2ccc3c(c2)OCCO3)c(C)o1,-28.5%,117.4%,113.7*,-10.8%,36.6*,-22.8%
Cc1cc(C(=O)OCC(=O)Nc2ccc(F)cc2F)c(C)o1,-9.9%,?,13.7,-19.6%,16.6*,-3.5%
COC(=O)c1nn(-c2ccc(OC)cc2)ccc1=O,0.0%,.,-7.6,-9.4%,-3.0,-1.8%
Nc1ccn([C@@H]2O[C@H](C(=O)Nc3ccc(C(=O)N4CCCCC4)cc3)[C@@H](O)[C@H]2O)c(=O)n1,.,.,.,-0.1%,.,.
SMILES,Pf growth 96h,Pf growth 48h,Shiga toxin inh,AMA1 RON2 block,CHX counter,SARS PLpro yeast
CCN(CC)c1nc2ccccc2c(N)c1-c1ccccc1,-2.5%,14.7µM*,28.8,-18.4%,-3.6,-1.8%
CCOC(=O)c1cc(C#N)c(N2CCN(C(=O)c3cccc(C(F)(F)F)c3)CC2)nc1C(F)(F)F,?,5.86µM*,-18.0,1.2%,-1.6,2.0%
Cc1ccc(NC(=O)CN(C)C(=O)CSc2ccc3c(c2)OCCO3)cc1,18.1%,-5.7%,.,3.3%,.,5.8%
CCSc1nnc(NC(=O)c2cc(C)on2)s1,-21.1%,?,23.2,-1.0%,9.1,-31.4%
CN(c1cccc(NC(=O)CN(c2ccc(F)cc2)S(C)(=O)=O)c1)S(C)(=O)=O,-10.2%,?,8.0,2.3%,-1.1,0.5%
NC(=O)CC(NC(=O)c1ccccc1)c1ccc(NCCN2CCCCC2)c([N+](=O)[O-])c1 (stereo unspecified),?,-22.8%,-2.8,2.8%,0.4,9.7%
CCOc1ccc(CCN2C(=O)C(=O)N([C@@H](CC(C)C)CN3CCC[C@H]3CN3C(=O)C(=O)NC[C@@H]3Cc3ccccc3)C[C@@H]2Cc2ccccc2)cc1,.,.,.,-24.3%,.,.
CCCOc1ccc(C2c3c(oc4ccccc4c3=O)C(=O)N2CCN(CC)CC)cc1OC (stereo unspecified),?,1.47µM*,38.2,-6.4%,7.2,0.1%
Cc1cccc2c(N)c3c(nc12)CCCC3 (tested in a mixture with another compound),?,4.65µM*,7.8,-4.0%,4.8,0.7%
COc1ccc(CNC(=O)CCSCc2ccccc2Cl)c(OC)c1,378.6%,-12.1%,-5.1,6.3%,-1.7,-7.6%
O=C(c1ccc(CS(=O)c2ccccc2Cl)o1)N1CCN(c2ccccn2)CC1 (stereo unspecified),?,-9.4%,-11.0,4.1%,2.1,3.0%
CN1C[C@H](CNC(=O)OCc2ccccc2)C[C@@H]2c3cccc4c3c(cn4C)C[C@H]21,2.94µM*!,10.4µM*,-7.5,?,-3.7,-18.8%
Cc1cccc2c(N)c3c(nc12)N(C)CC3,-9.1%,5.5%,5.5,-6.5%,1.8,1.1%
Cc1cccc(N(O)C(=O)Nc2cccc(Cl)c2)c1,?,?,56.0*,-7.3%,37.2*,1.4%
COc1ccc([C@@H]2CC(=O)c3c(O)cc(O[C@@H]4O[C@H](CO)[C@@H](O)[C@H](O)[C@H]4O[C@@H]4O[C@@H](C)[C@H](O)[C@@H](O)[C@H]4O)cc3O2)cc1,.,.,-6.5,.,-3.0,.
CC(C)CN(C(=O)CSc1nnc2ccccn12)C1CCS(=O)(=O)C1 (stereo unspecified),-10.2%,-7.2%,.,7.4%,.,1.4%
Cc1cc(CNC(=O)CCc2nnc(CCCCc3ccccc3)o2)nn1C,19.8%,6.7%,-17.0,0.9%,-2.4,0.6%
C=CCSc1nc2sc(-c3ccccc3)cc2c(=O)n1N,40.2%,23.6%,-47.3,16.5%,0.8,-15.9%
COc1c(C)cc(C(=O)C2CCCN(Cc3ccccn3)C2)cc1C (stereo unspecified),109.4%,2.08µM*,12.4,2.8%,5.7,-0.3%
COc1ccc(Cl)cc1C(=O)NNC(=O)CSc1nnnn1C,-2.2%,-17.7%,23.2,18.1%,-5.8,-2.8%
CC1CN(C(=O)CCN2C(=O)c3ccccc3C2=O)CC(C)O1 (stereo unspecified),-36.8%,-2.2%,7.6,5.0%,-1.3,0.0%
CC1(C)CC(=O)N(CC(=O)NCc2ccccc2)c2ccccc2S1(=O)=O,51.3%,12.8%,18.2,-1.1%,4.1,1.5%
CCOC(=O)c1c(C)[nH]c(C(=O)COC(=O)[C@H](C)NC(=O)c2ccccc2Cl)c1C,17.1%,29.1%,48.8*,-1.4%,27.8*,9.7%
Cc1ccc(NC(=O)CCN2CCC(Cc3ccccc3)CC2)cc1,10.4µM*,7.38µM*,.,-5.8%,-2.9,-0.8%

# Compound activity from PubChem BioAssay.
